Beta cell apopt: blocks beta cell apoptosis; hit rate 0.8% among 300,000; INS-1E cytokine-induced death, ATP luminescence, 48 h; percent of positive-control rescue, neutral wells zero; AID 435005; protection from apoptosis, % (no concentration beside the values);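 active means Every replicate reaches about 75%, or at least half do and their mean reaches it too, limit read from the data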;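 further: 0% = cytokine-treated negative control wells and 100% = positive control rescue; higher means more ATP so stronger rescue from cytokine killing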
aSyn 5UTR inh: MLPCN primary screen, SNCA 5' untranslated region | inhibition, % (tested at 7.5 µM) | AID 1813 | alpha-synuclein 5'UTR reporter, inhibitor activity | hit rate 0.82% among 300,000; in the data active means inhibition above about 60%;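 further: H4 neuroglioblastoma cells stably carrying SNCA 5'UTR luciferase fusion; 0% = DMSO wells and 100% = positive control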
A1 inh: inhibitors of the anti-apoptotic protein A1, read as caspase activation; MEF A1-2A-BIM cells, Caspase-Glo 3/7 luminescence, 3 h; percent of clofoctol response, vehicle zero; caspase activation, % (test concentration not listed); hit rate 0.066% among 330,000;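 active means over half of replicate activation scores above 10%, or exactly half above 10 with the replicate mean above 10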
CSC inhib: cancer stem cell inhibition. hit rate 1.1% among 300,000. AID 2717. cancer stem cell-like cells viability, luminescence. inhibition, % at 7.5 µM; in the data active means inhibition above about 75%; tested in HMLE shEcad cells
Mdm2-MdmX inh: inhibitors of human Mdm2/MdmX interaction | O15151+Q00987 | SaOS-2 split-luciferase Mdm2/MdmX complementation, luminescence | inhibition, % at 8 µM | hit rate 3% among 330,000;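 active means inhibition of at least 50% at 8 µM in the primary screen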
Mdm2-MdmX conf: human Mdm2/MdmX binding inhibition, confirmed; shares compounds with Mdm2-MdmX inh; luminescent assay; AID 489028; inhibition, % at 8 µM; hit rate 55% among 10,000; in the data active means inhibition above about 40%
Full FLuc ctr: counter-screen for Mdm2/MdmX inhibitors: full-length luciferase. shares compounds with Mdm2-MdmX inh. SaOS-2 full-length luciferase counterscreen, luminescence. inhibition, % at 8 µM. hit rate 77% among 6,200;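 active means mean inhibition at 8 µM reaching about 37%, which flags the compound as non-specific, limit read from the data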;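 further: p53-null SaOS-2 cells with luciferase driven by a doxycycline-inducible promoter; compound on cells about two nights before reading with doxycycline added after day one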
Active calls of the source: *; ? = inconclusive; . = no result shown. In the library only some 4.1% were active in any assay of this set; here they are far more common.

SMILES	Beta cell apopt	aSyn 5UTR inh	A1 inh	CSC inhib	Mdm2-MdmX inh	Mdm2-MdmX conf	Full FLuc ctr
CCCCN(C(=O)c1cc(S(=O)(=O)N2CCCCCC2)ccc1OC)c1ccccc1	7	4	-1	-5	28	.	.
Cc1ccc(-c2[nH]c3cc(C(=O)NCCCn4ccnc4)ccc3c(=O)c2O)cc1	0	-1	0	-4	15	.	.
Cn1cccc1C(=O)NC(=O)COC(=O)c1ccc(S(C)(=O)=O)c([N+](=O)[O-])c1	-58	.	2	53	64*	40	40*
O=S(=O)(Nc1cccc2ccccc12)c1ccccc1	.	17	.	.	-10	.	.
CCOc1ccccc1CNC(=O)C1CCCN(c2nnc(C)c3c(C)n(-c4ccccc4)nc23)C1 (centres undefined)	36	9	-1	-27	90*	41*	34
Clc1ccc2c(N/N=C/c3ccccc3Br)ccnc2c1	43	29	0	50	101*	82*	52*
Cc1ccccc1-n1nc(C(=O)c2cccs2)cc(-c2nc3ccccc3[nH]2)c1=N	34	18	-2	18	39	.	.
C[C@@H]1C[C@H]2[C@@H]3C[C@H](F)C4=CC(=O)C=C[C@]4(C)[C@@]3(Cl)[C@@H](O)C[C@]2(C)[C@H]1C(=O)COC(=O)C(C)(C)C	5	.	1	0	40	.	.
C#CCOc1ccc(/C=C2\SC(=S)N(Cc3cccnc3)C2=O)cc1	.	-82	-2	79*	60*	71*	55*
CCN1CCN(c2ccc(S(=O)(=O)N3CCOCC3)cc2NC(=O)/C=C/c2ccc(C)cc2)CC1	.	-18	0	-8	26	.	.
COc1ccc(C(=O)O/N=C(\N)Cc2cccs2)cc1OC	0	-1	0	-3	86*	51*	68*
CCOC(=O)c1cnc2ccc(C(=O)OC)cc2c1Nc1ccc(C(=O)O)cc1	5	-3	0	-10	4	.	.
NC(=O)c1cc(S(=O)(=O)N2CCN(c3ccc([N+](=O)[O-])cc3)CC2)cs1	9	-7	1	-1	22	.	.
O=C(O)c1ccc(Cn2cc(/C=C\[N+](=O)[O-])c3ccccc32)o1	9	7	2	10	16	.	.
Cc1cc(NC(=O)c2c(-c3c(F)cccc3Cl)noc2C)no1	-2	-10	1	1	-9	.	.
CC(C)C[C@H](NC(=O)c1nc[nH]c1C(=O)NC(c1ccccc1)c1ccccc1)C(=O)OC(C)(C)C	36	29	-1	97*	89*	2	.
O=C(Cn1ncc(Cl)c(Cl)c1=O)N1CCN(S(=O)(=O)c2ccc3ccccc3c2)CC1	14	30	1	102*	100*	100*	53*
CCN(CC)CCCCCCCCOC(=O)c1cc(OC)c(OC)c(OC)c1	6	.	0	35	50*	28	.
CCN(CC)S(=O)(=O)c1cccc(C(=O)N/N=C/c2cccc(O)c2O)c1	42	66*	-2	98*	60*	66*	39*
Cc1cc(C)c(-c2csc(NC(=O)/C=C/c3cccs3)n2)c(C)c1	8	?	0	28	70*	61*	72*
N#Cc1c(N)nc(Sc2ccc(Cl)cc2)c(C#N)c1-c1ccccc1Cl	25	-20	0	59	80*	48*	51*
N/C(=N\OCc1ccc([N+](=O)[O-])cc1)c1ccccn1	0	112*	0	-10	76*	67*	44*
COc1ccc(N(CC(=O)N2CCc3ccccc32)S(=O)(=O)c2c(C)nn(C)c2C)cc1	1	19	1	1	-8	.	.
CCOC(=O)C1(CCc2ccccc2)CCN(Cc2c(O)cccc2OC)CC1	20	-19	1	13	55*	26	.
Cn1nnnc1Sc1ncnc2scc(-c3ccccc3Cl)c12	-19	.	1	41	68*	59*	21
O=C1C(Nc2cccc(O)c2)=C(N2CCCCC2)C(=O)c2ccccc21	.	-14	-3	.	32	.	.
Cc1cc(-c2ccc(N=Nc3c(S(=O)(=O)O)cc4cc(S(=O)(=O)O)cc(N)c4c3O)c(C)c2)ccc1N=Nc1c(S(=O)(=O)O)cc2cc(S(=O)(=O)O)cc(N)c2c1O	77*	.	-2	65	62*	57*	48*
Cc1ccc2nc(-c3ccccn3)c(Nc3ccccc3C)n2c1	101*	38	1	?	86*	75*	36
CCOC(=O)c1sc(NC(=O)Nc2ccc(Cl)cc2)cc1C	89*	-135	1	70	75*	86*	55*

Source: PubChem BioAssay
